The source of these data is ChEMBL document CHEMBL4513146, “CO-ADD screening of Karazin Kharkiv National University (Ukraine) compounds”.

Results with a measured potency or affinity are listed apart.

One assay has as its system Klebsiella pneumoniae. The note with it: Concentration 32 ug.mL-1;; ASSAY_TEST Inhibition of Bacterial Growth; detection method Absorption (OD600); MEDIA CAMHB; plate type 384well; NBS; CORNING #3640; time 18 hr.
The next assay concerns Candida albicans. The note with it: Concentration 32 ug.mL-1; ASSAY_TEST Inhibition of Fungal Growth; detection method Absorption (OD530).
Another assay has as its system Cryptococcus neoformans. The conditions noted are these: Concentration 32 ug.mL-1; ASSAY_TEST Inhibition of Fungal Growth; detection method Resazurin; Absorption (OD600-OD570); plate type 384well; NBS; CORNING #3640.

Consider `Cc1ccc(C)c(Cn2nc3n(CC(C)C)c(=O)c4sccc4n3c2=O)c1`, for which the Inhibition in the assay with Klebsiella pneumoniae was 7.9%; in the assay with Candida albicans, -1.65%; with Cryptococcus neoformans, -8.63%.
Take `COc1cccc(-n2ccn3c(SCC(=O)NCc4ccc(Cl)cc4)nnc3c2=O)c1`: the Inhibition with Klebsiella pneumoniae is listed as 6.58%; with Candida albicans, 0.82%; in the assay on Cryptococcus neoformans, -6.96%.
For `CCCc1nnc2c(=O)n(CC(=O)Nc3ccc(NC(C)=O)cc3)c3ccccc3n12`, the Inhibition in the assay with Klebsiella pneumoniae is 9.56%; with Candida albicans it was -0.49%; with Cryptococcus neoformans, -26.74%.
For `CCc1nnc2c(S(=O)(=O)N(Cc3ccccc3F)c3ccc(F)cc3)cccn12`, in that order: 2.68%, 1.99% and -5.43%.
Regarding `COc1cccc(Oc2nccn3c(=O)n(CC(=O)Nc4ccc(C(C)C)cc4)nc23)c1`, the Inhibition in the assay with Klebsiella pneumoniae is -4.77%; with Candida albicans it was 3.55%; in the assay with Cryptococcus neoformans, -2.79%.
Turning to `N#Cc1cccc(NC(=O)Cn2nc3c4cc(-c5ccc(Cl)cc5)nn4ccn3c2=O)c1`, the results for the Inhibition with Klebsiella pneumoniae, with Candida albicans and with Cryptococcus neoformans were 3.5%, 20.48% and -13.1%, respectively.
For `COc1ccc(N2CCN(C(=O)Cn3nc4c(Oc5cccc(C)c5C)nccn4c3=O)CC2)cc1`, in that order: 15.7%, -0.29% and -13.03%.
Turning to `Cc1cc2nn(CC(=O)Nc3ccccc3F)c(=O)n2c(Nc2ccc(F)c(C)c2)n1`, the Inhibition in the assay on Klebsiella pneumoniae is listed as 9.21%; in the assay on Candida albicans, 7.27%; in the assay with Cryptococcus neoformans, -5.54%.
As to `CCCCn1c(=O)c2sccc2n2c(=O)n(CC(=O)c3ccc(C)cc3C)nc12`, the Inhibition is recorded as 10.99% in the assay on Klebsiella pneumoniae, -0.48% in the assay on Candida albicans and -20% in the assay on Cryptococcus neoformans.
On the same counts, the results for `O=C(Cn1nc2ccc(C(=O)NCc3ccccc3)cn2c1=O)Nc1ccc2c(c1)OCO2` are 7.16%, 3.87% and -36.87%.
Turning to `Cc1cc(C)c(NC(=O)Cn2nc3ccc(Sc4cccc(F)c4)nn3c2=O)c(C)c1`, the Inhibition was 1.06% in the assay with Klebsiella pneumoniae, 2.95% with Candida albicans and -10.61% in the assay with Cryptococcus neoformans.
